From PubChem BioAssay (NCI)
The panel holds about 83,000 compounds, 20% with a hit somewhere; the sample as a whole holds those more often.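 Assay: single dose, 48 h. Readout: percent growth (0 = no net growth; negative = cell death). Active: <10.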 Calls of active or inactive are those of the source.

System: A549/ATCC NSCLC
Test: NCI-60 one-dose screen, 48 h (100 = growth as untreated, 0 = no growth, -100 = all killed)
Conditions: 10 µM unless noted

| SMILES | growth |
| --- | --- |
| COc1cccc2cc(-c3nc(C4CCC(C(=O)O)CC4)n4ncnc(N)c34)[nH]c12 (stereo not given) | 5.25% (active) |
| CNC(=O)c1cc(Oc2ccc3nc(NC(=O)Nc4ccc(Cl)c(C(F)(F)F)c4)sc3c2)ccn1 | -25.1% (active) |
| C[C@@H](Oc1cc(-n2cnc3ccc(CN4CCN(C)CC4)cc32)sc1C(N)=O)c1ccccc1C(F)(F)F | 0.209% (active) |
| Oc1ccc(C(c2ccc(O)cc2)C(Cl)(Cl)Cl)cc1 | 89.2% (inactive) |
| C[C@H](NC(=O)c1c(N)nn2cccnc12)c1cc2cccc(C#Cc3cnn(C)c3)c2c(=O)n1-c1ccccc1 | 20.3% (inactive) |
| COc1cc(CCc2cc(NC(=O)c3ccc(N4C[C@@H](C)N[C@@H](C)C4)cc3)n[nH]2)cc(OC)c1 | 37.4% (inactive) |
| CNC(=O)CN1CCC(Oc2cc3c(Nc4cccc(Cl)c4F)ncnc3cc2OC)CC1 | 28.3% (inactive) |
| Cc1oc2c(C(=O)N/N=C\c3ccc(O)cc3O)c[nH]c2c1C | 12.7% (inactive) |
| CCCCCc1ccc(C)cc1OC(=O)CCl | 108% (inactive) |
| COc1cc2ncnc(Oc3cccc(NC(=O)Nc4cc(C(C)(C)C(F)(F)F)on4)c3)c2cc1OC | 33.4% (inactive) |
| COc1cc(Nc2ncc3c(n2)-c2ccc(Cl)cc2C(c2c(F)cccc2OC)=NC3)ccc1C(=O)O | 54.2% (inactive) |
| CC[C@H](Nc1ncnc2nc[nH]c12)c1nc2cccc(F)c2c(=O)n1-c1ccccc1 | 43.2% (inactive) |
| CN1CCN(CCOc2cc(OC3CCOCC3)c3c(Nc4c(Cl)ccc5c4OCO5)ncnc3c2)CC1 | 24.8% (inactive) |
| Nc1nc(Nc2ccccc2)c(C=Nc2ccccc2)c(=O)[nH]1 | 89.6% (inactive) |
| CNC(=O)c1cc(Oc2cccc3nc(Nc4ccc(Oc5ccccc5)cc4)ccc23)ccn1 | 58.3% (inactive) |
| CN1CC[C@@H](c2c(O)cc(O)c3c(=O)cc(-c4ccccc4Cl)oc23)[C@@H]1CO | 4.56% (active) |
| Cc1[nH]n(C(N)=S)c(=O)c1N=Nc1ccc(S(=O)(=O)Nc2ccncn2)cc1 | 101% (inactive) |
| COCCN1CCN(Cc2ccc(-c3n[nH]c4c3C(=O)c3c(NC(=O)NN5CCOCC5)cccc3-4)cc2)CC1 | -42.4% (active) |

| SMILES | growth |
| --- | --- |
| CN(c1ncccc1CNc1nc(Nc2ccc3c(c2)CC(=O)N3)ncc1C(F)(F)F)S(C)(=O)=O | 2.18% (active) |
| COc1cc(N2CCC(N3CCN(C)CC3)CC2)ccc1Nc1ncnc(Nc2ccccc2S(=O)(=O)C(C)C)n1 | 104% (inactive) |
| O=C(COc1ccc(/C=C2\Cc3ccc(Cl)cc3C2=O)cc1)Nc1nccs1 | 83.7% (inactive) |
| O=C(c1ccc(/C=C/c2n[nH]c3ccccc23)cc1)N1CCNCC1 | 22.4% (inactive) |
| O=C(O)C1(Cc2cccc(Nc3nccs3)n2)CCC(Oc2cccc(Cl)c2F)CC1 (stereo not given) | 41.9% (inactive) |
| Cc1cc(O)cc(-c2c(-c3ccnc(-c4cccnc4)c3)cnn2C)c1 | 78.1% (inactive) |
| Cc1c(CN2CCN(C(=O)[C@H](C)O)CC2)sc2c(N3CCOCC3)nc(-c3cnc(N)nc3)nc12 | -20.8% (active) |
| CN1CCN(c2ccc(C(=O)Nc3n[nH]c4ccc(Cc5cc(F)cc(F)c5)cc34)c(NC3CCOCC3)c2)CC1 | -51.7% (active) |
| C#Cc1cccc(Nc2ncnc3cc(OCCOC)c(OCCOC)cc23)c1 | 41.5% (inactive) |
| COc1ccc(Nc2ncccc2NC(=O)c2cn(Cc3cccc(Oc4ccccc4)c3)nn2)cc1 | 80.2% (inactive) |
| O=C1NC(=O)[C@@H](c2cn3c4c(cccc24)CCC3)[C@@H]1c1c[nH]c2ccccc12 | 6.25% (active) |
| Cc1cc(-c2cc(O)ccc2Cl)cc2nnc(Nc3ccc(OCCN4CCCC4)cc3)nc12 | -70.7% (active) |
| C=CCN(/C=C1/C(=O)O[C@H](COC)[C@@]2(C)C1=C(O)C(=O)C1=C2[C@H](OC(C)=O)C[C@]2(C)C(=O)CC[C@@H]12)CC=C | 4.59% (active) |
| CNC(=O)c1nn(C)c2c1C(C)(C)Cc1cnc(Nc3ccc(N4CCN(C)CC4)cc3)nc1-2 | -0.797% (active) |
| CC(C)Nc1cc(-c2c[nH]c(C(=O)N[C@H](CO)c3cccc(Cl)c3)c2)c(Cl)cn1 | 14.8% (inactive) |
| COc1ccc(Cc2cc(-c3ccccc3C)n[nH]c2=O)cc1 | 99.9% (inactive) |
| CC(C)[C@@H]1CC[C@@H]2[C@@H]1[C@H](OC(=O)/C=C/c1ccccc1)[C@]1(C(C)C)C[C@@H](OC(=O)CO)[C@@]2(C)O1 | 71.4% (inactive) |
